Experimental data from ChEMBL document CHEMBL4513146, “CO-ADD screening of Karazin Kharkiv National University (Ukraine) compounds”.
Entries with a potency or affinity are not part of this list.

Assays:
Staphylococcus aureus = conditions: Concentration 32 ug.mL-1;; ASSAY_TEST Inhibition of Bacterial Growth; detection method Absorption (OD600); MEDIA CAMHB; plate type 384well; NBS; CORNING #3640; time 18 hr
Escherichia coli = conditions: Concentration 32 ug.mL-1;; ASSAY_TEST Inhibition of Bacterial Growth; detection method Absorption (OD600); MEDIA CAMHB; plate type 384well; NBS; CORNING #3640; time 18 hr

SMILES | Inhibition (Staphylococcus aureus) | Inhibition (Escherichia coli)
O=C(Cn1nc2c(N3CCOCC3)nccn2c1=O)NCc1cc(F)cc(F)c1 | 7.03% | -4.76%
O=C(CCc1nnc2c(N3CCCCC3)nc3ccccc3n12)NCc1ccccc1Cl | 7.81% | 4.64%
COc1cccc(Oc2nccn3c(=O)n(CC(=O)Nc4ccc(C)cc4Cl)nc23)c1 | 10.57% | -3.8%
Cc1ccc(-c2cc3c4nn(CC(=O)NCc5ccccc5)c(=O)n4ccn3n2)cc1C | -8% | -9.14%
O=c1n(Cc2cccc(Cl)c2)nc2ccc(-c3ccccc3)nn12 | 13.35% | 0.79%
Cc1ccc(Cl)cc1NC(=O)Cn1nc2c3c4c(sc3ncn2c1=O)CCCCC4 | 5.6% | -1.7%
COc1ccc(NC(=O)c2ccc3nn(CC(=O)Nc4ccc5c(c4)OCCO5)c(=O)n3c2)cc1 | 0.27% | -8.29%
COc1ccc(C)cc1NC(=O)Cn1nc2c3cc(-c4ccc(C)c(C)c4)nn3ccn2c1=O | 0.65% | -4.8%
COc1ccccc1NC(=O)Cn1nc2c(SCc3ccccc3)nccn2c1=O | -5.43% | -12.47%
Cc1nnc2c(SCC(=O)N3CCN(c4ccccc4F)CC3)nc3ccccc3n12 | 19.81% | 5.15%
CC(C)c1ccc(N(Cc2ccccc2)S(=O)(=O)c2cccn3cnnc23)cc1 | 5.98% | -8.68%
CCCCn1c(=O)c2sccc2n2c(=O)n(CC(=O)N(C)c3ccccc3)nc12 | -8.63% | -12.98%
CCOC(=O)c1ccccc1NC(=O)Cn1nc2c(Oc3ccccc3)nccn2c1=O | 12.16% | 1.14%
O=C(Cn1nc2c(N3CCOCC3)nccn2c1=O)Nc1cc(C(F)(F)F)ccc1Cl | 6.98% | 4.52%
CCOc1ccccc1NC(=O)Cn1nc2c3cc(-c4ccc(Cl)cc4)nn3ccn2c1=O | 6.48% | 1.3%
Cc1nnc2c(S(=O)(=O)N(Cc3cccc(F)c3)c3ccc(C(C)C)cc3)cccn12 | 15.47% | -0.86%
CCOc1ccc(-c2nc(CSc3nc4ccccc4n4c(C(C)C)nnc34)c(C)o2)cc1 | -10.96% | -11.72%
Cc1cccc(CN(c2cccc(F)c2)S(=O)(=O)c2ccc3nncn3c2)c1 | -2.24% | -9.18%
Cc1cc2nn(CC(=O)Nc3cccc(F)c3)c(=O)n2c(Nc2ccc(F)c(C)c2)n1 | -1.56% | -7.72%
O=C(Cn1nc2c3cc(-c4ccc(F)cc4)nn3ccn2c1=O)Nc1ccc(Br)cc1 | -9.12% | -9.31%
CC(C)c1ccc(NC(=O)CSc2nc3ccccc3n3cnnc23)cc1 | 8.55% | -4.05%
COc1ccc(NC(=O)C(C)Sc2nnc3c(=O)n(-c4cccc(OC)c4)ccn23)cc1 (configuration not stated) | 6.45% | -9.09%
CCc1nnc2c(SCC(=O)Nc3ccc(C(=O)OC)cc3)nc3ccccc3n12 | 1.34% | -1.9%
CC(C)c1nnc2c(SCC(=O)Nc3ccccc3F)nc3ccccc3n12 | 10.78% | -2.22%

SMILES | Inhibition (Staphylococcus aureus) | Inhibition (Escherichia coli)
O=C(CSc1nnc2c(=O)n(-c3ccc(F)c(F)c3)ccn12)c1cccc(Cl)c1 | 13.4% | -3.45%
COc1ccccc1N1CCN(C(=O)CSc2nc3ccccc3n3cnnc23)CC1 | 11.06% | 4.69%
CC(C)Cn1c(=O)c2sccc2n2c(=O)n(CC(=O)NC(C)(C)C)nc12 | -11.52% | -13.32%
O=C(Cn1nc2c3cc(-c4ccc(Cl)cc4)nn3ccn2c1=O)N1CCN(c2ccccc2)CC1 | 8.68% | -1.74%
CCc1nnc2ccc(S(=O)(=O)N(Cc3cccc(F)c3)c3ccc(OC)cc3)cn12 | 7.39% | -21.14%
COc1ccc(NC(=O)CSc2nnc3c(=O)n(-c4ccc(Br)cc4)ccn23)cc1 | 5.23% | 2.74%
Cc1cccc(NC(=O)Cn2c(=O)c3nnc(C(C)C)n3c3ccccc32)c1 | 1.06% | -8.16%
CSc1ccc(CNC(=O)Cn2nc3c(Oc4ccccc4)nccn3c2=O)cc1 | 10.07% | 1.2%
Cc1ccc(C)c(-c2cc3c4nnc(CCC(=O)NCCc5ccc(Cl)cc5)n4ccn3n2)c1 | 5.83% | 3.02%
CCN(C(=O)CSc1nnc2c3cc(-c4ccc(OC)cc4)nn3ccn12)c1ccccc1 | 5.44% | -0.03%
CCCn1c(=O)c2sccc2n2c(=O)n(Cc3ccc(Cl)cc3)nc12 | 1.51% | -6.17%
Cc1cc(C)c(NC(=O)Cn2nc3c(Sc4ccccc4)nccn3c2=O)c(C)c1 | 5.4% | -7.73%
O=C(CSc1nnc2c3cc(-c4ccc(F)cc4)nn3ccn12)NCc1ccccc1 | -2.17% | -6.24%
Cc1ccc(Sc2ccc3nn(CC(=O)Nc4ccc(F)c(Cl)c4)c(=O)n3n2)cc1 | 7.06% | 0.26%
Cc1ccc(N(CC(=O)OC(C)(C)C)S(=O)(=O)c2ccc3nnc(C)n3c2)cc1 | 2.37% | -3.61%
Cc1ccccc1CN(c1ccc(C(C)C)cc1)S(=O)(=O)c1cccn2c(C)nnc12 | 9.54% | -1.18%
O=C(Cn1nc2ccc(SCc3ccc(Cl)cc3)nn2c1=O)NC1CCCCC1 | 0.02% | -9.74%
O=c1c2sccc2n2c(=O)n(Cc3c(F)cccc3Cl)nc2n1CCc1ccccc1 | 3.01% | -6.52%
COc1ccc(NC(=O)Cn2nc3c(Oc4ccccc4)nccn3c2=O)cc1OC | 1.69% | -7.24%
Cc1ccc(Oc2nccn3c(=O)n(CC(=O)N4CCN(c5ccc(F)cc5)CC4)nc23)cc1 | 10.18% | 1.45%
CCOc1ccc(C(=O)Cn2nc3n(CCC(C)C)c(=O)c4sccc4n3c2=O)cc1 | 6.67% | 3.25%
COc1ccc(CN(c2ccc(F)cc2)S(=O)(=O)c2ccc3nnc(C)n3c2)cc1F | -10.32% | -13.96%
COc1cccc(-n2ccn3c(SCC(=O)Nc4ccc(F)cc4F)nnc3c2=O)c1 | 12.12% | -6.2%
CCC(C)NC(=O)Cn1c(=O)c2nnc(C)n2c2ccccc21 (configuration not stated) | 9.8% | -2.5%

SMILES | Inhibition (Staphylococcus aureus) | Inhibition (Escherichia coli)
COc1cc(NC(=O)C(C)Sc2nnc3c(=O)n(-c4ccc(F)cc4)ccn23)cc(OC)c1 (configuration not stated) | 6.77% | -6.93%
CC(C)NC(=O)CCn1c(=O)c2cc(Cl)ccc2n2c(=O)n(CC#N)nc12 | 0.39% | -9.95%
Cc1ccc(NC(=O)Cn2nc3c(Oc4ccccc4Cl)nccn3c2=O)cc1F | 7.48% | -2.62%
CCc1ccc(N(Cc2cccc(Cl)c2)S(=O)(=O)c2cccn3c(C)nnc23)cc1 | 10.13% | -1.93%
COc1ccc(-n2ccn3c(-c4ccc([N+](=O)[O-])cc4)nnc3c2=O)cc1Cl | 17.28% | 1.52%
O=S(=O)(c1ccc2nncn2c1)N(Cc1cccc(F)c1)c1ccc2c(c1)OCCO2 | 1.17% | -4.29%
CCc1ccc(N(Cc2ccccc2C)S(=O)(=O)c2cccn3c(CC)nnc23)cc1 | 11.1% | -3.02%
CCN(C(=O)Cn1nc2nc(Nc3ccc(F)cc3)ccn2c1=O)c1ccccc1 | 12.68% | -3.17%
Cc1ccc(-c2ccc3nn(CC(=O)N4CCN(c5ccccc5F)CC4)c(=O)n3n2)cc1C | 3.55% | -1.18%
Cc1ccc(-c2cc3c4nn(CC(=O)NC5CCCC5)c(=O)n4ccn3n2)cc1C | -0.99% | -0.5%
CCc1ccccc1Sc1nccn2c(=O)n(CC(=O)N3CCN(c4ccccc4F)CC3)nc12 | -3.66% | -8.54%
COc1ccc(N2CCN(C(=O)Cn3nc4c(Oc5ccc(C)cc5)nccn4c3=O)CC2)cc1 | 4.51% | -5.74%
CCCN(C)c1nccn2c(=O)n(CC(=O)Nc3ccc(F)cc3)nc12 | 13.38% | -2.86%
COC(=O)c1ccc(CN(c2ccc(F)cc2)S(=O)(=O)c2cccn3c(C)nnc23)o1 | 11.5% | -1.28%
Cc1ccc(CNC(=O)CSc2nnc3c4cc(-c5ccc(F)cc5)nn4ccn23)cc1 | 12.38% | -2.28%
O=C(Cn1nc2c3sc(N4CCCC4)nc3ncn2c1=O)Nc1ccccc1Br | 3.7% | -11.75%
COc1ccc(-c2cc3c4nn(CC(=O)Nc5ccc(OC)c(Cl)c5)c(=O)n4ccn3n2)cc1 | -2.49% | -6.71%
CCc1ccc(N(Cc2ccc(C)cc2)S(=O)(=O)c2cccn3cnnc23)cc1 | 18.47% | 2.14%
Cc1ccc(-c2ccc3nn(Cc4cccc(F)c4)c(=O)n3n2)cc1C | 7.67% | 1.83%
O=c1c2sccc2n2c(=O)n(Cc3ccccc3Cl)nc2n1CCc1ccccc1 | 10.44% | 0.77%
O=C(Cn1nc2c(Sc3ccccc3)nccn2c1=O)Nc1cccc(Cl)c1F | 9.57% | -0.62%
COc1ccc(C(=O)CSc2nnc3c(=O)n(-c4ccc(F)c(F)c4)ccn23)cc1OC | 3.91% | -0.1%
Cc1nnc2ccc(S(=O)(=O)N(Cc3ccc(F)cc3)c3ccc(Cl)cc3)cn12 | 3.43% | -7.02%
